Reference: PubChem BioAssay (NCI)
This is part of a sample that, as a whole, favours compounds with a hit. Of some 83,000 tested, about 20% had one in any assay.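 Interpretation: 100, growth as untreated; towards 0, rising growth inhibition; 0, no net growth; 0 to -100, cell death. Compounds scoring below 10 were considered active.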 A number with no mark means an inactive call. The source made the active and inactive calls.

Experiments:
Assay in all cases: NCI-60 one-dose screen, 48 h (100 = growth as untreated, 0 = no growth, -100 = all killed)
HCT-15 colon = conditions: 10 µM unless noted
HT29 colon = conditions: 10 µM unless noted
SNB-75 CNS = conditions: 10 µM unless noted
SNB-19 CNS = conditions: 10 µM unless noted
U251 CNS = conditions: 10 µM unless noted
SK-MEL-5 melanoma = conditions: 10 µM unless noted
UACC-62 melanoma = conditions: 10 µM unless noted
LOX IMVI melanoma = conditions: 10 µM
SK-MEL-28 melanoma = conditions: 10 µM unless noted
SK-MEL-2 melanoma = conditions: 10 µM unless noted
EKVX NSCLC = conditions: 10 µM unless noted
SN12C renal = conditions: 10 µM unless noted
UO-31 renal = conditions: 10 µM unless noted
ACHN renal = conditions: 10 µM unless noted
A498 renal = conditions: 10 µM unless noted
CCRF-CEM leukemia = conditions: 10 µM unless noted
MOLT-4 leukemia = conditions: 10 µM unless noted
TK-10 renal = conditions: 10 µM unless noted
CAKI-1 renal = conditions: 10 µM unless noted
PC-3 prostate = conditions: 10 µM unless noted

Row | Structure (SMILES) | growth (HCT-15 colon) | growth (HT29 colon) | growth (SNB-75 CNS) | growth (SNB-19 CNS) | growth (U251 CNS) | growth (SK-MEL-5 melanoma) | growth (UACC-62 melanoma) | growth (LOX IMVI melanoma) | growth (SK-MEL-28 melanoma) | growth (SK-MEL-2 melanoma) | growth (EKVX NSCLC) | growth (SN12C renal) | growth (UO-31 renal) | growth (ACHN renal) | growth (A498 renal) | growth (CCRF-CEM leukemia) | growth (MOLT-4 leukemia) | growth (TK-10 renal) | growth (CAKI-1 renal) | growth (PC-3 prostate)
1 | COc1ccc(/C=C2\C(=N)N=C(SCc3nc4ccccc4[nH]3)NC2=O)cc1 | 104% | 116% | 103% | 104% | 101% | 101% | 103% | 98.3% | 118% | 114% | 109% | 103% | 77.8% | 109% | 119% | 94.9% | 104% |  |  | 
2 | CN(C)c1nc(NCCNS(=O)(=O)c2ccc(C3=Nc4c(N)nc(N)nc4NC(c4ccc(C(F)(F)F)cc4)C3)cc2)nc(Nc2ccc(F)cc2)n1 (stereo unspecified) | 18.7% | -69.6% (active) | 31.7% | 22.9% | 0.0667% (active) | -77.1% (active) | -51% (active) | -78.2% (active) | 14% | -82% (active) | 26.2% | 30.8% | 84.7% | 58.5% | 41.6% | 8.86% (active) | 9.04% (active) | 59.4% | 63.1% | 
3 | CC(=O)Nc1ccc(-c2nc3cc(-c4ccc(O)cc4)ccc3n2C)cc1 | 36.8% | 53.6% | 44.1% | 68.8% | 59.9% |  | 51.4% |  | 74.3% | 84.1% | 56.3% | 40.1% | 30.8% | 50.3% | 72.4% | 43.8% | 13.9% | 79% | 34.6% | 74.6%
4 | COc1ccc(NC(=O)Cn2c3c(sc2=O)[C@H]2[C@@H](O)[C@@H](O)[C@H](O)[C@@H]2CS3)cc1 | 104% | 110% | 88.5% | 106% | 99.7% | 106% | 99.8% |  | 103% | 101% | 97.4% | 98.8% | 90.2% | 96.6% | 111% |  | 108% | 112% | 97.2% | 
